The list is not random: actives were taken first. Their share in the collection is about 9.2%.
SMN2 splice up – enhancers of SMN2 splice variant expression; AID 1458; HEK293 SMN2-luciferase splicing reporter, luminescence, 30-36 h; 210,000 tested, 2.8% active; Potency, µM (highest dose often 46.1 µM), for the others: at the top dose activity change, positive = activation, actives largely listed as activators; also: % of control where 0% means no effect; nearly all actives have a fitted effect of over 55% in size
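HEK293 cells carry an SMN2 […]–luciferase reporter in which exon 7 inclusion puts luciferase in frame. Cells were plated 10-12 h before compound addition, then incubated 30-36 h at 37C. ONE-Glo luminescence was read; sodium butyrate at 4.5 mM final served as control.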
Rab9 prom act – activators of Rab9 promoter; AID 485297; Potency, µM (highest dose often 9.22 µM), without a hit: at the highest dose activation, negative = inhibition, usual class: activators; 320,000 tested, 2.8% active; Huh7 Rab9 promoter-luciferase reporter, luminescence, 24 h; also: % of control where 0% means no effect; nearly all actives have a fitted effect of over 60% in size
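Huh7 cells stably carrying a Rab9 promoter-luciferase reporter, 1500 cells per well in OP-MEM I with 10% FBS, treated with compound 24 hours at 37C. Luciferase activity read by luminescence after 10 minutes with Amplite reagent.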
FLuc modulator – counter-screen for miR-21 project: firefly luciferase inhibitors or activators. purified FLuc, Km substrates, luminescence inhibition. Potency, µM (top dose mostly 57.5 µM), for inactives: at the highest dose activity change, negative = inhibition, most hits filed as inhibitors. 360,000 tested, 6.9% active. AID 588342;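 also: plate controls were vehicle for no effect and reference inhibitor for full effect; nearly all actives have a fitted effect of over 55% in size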
Target sequence (P08659 whole entry, looked up): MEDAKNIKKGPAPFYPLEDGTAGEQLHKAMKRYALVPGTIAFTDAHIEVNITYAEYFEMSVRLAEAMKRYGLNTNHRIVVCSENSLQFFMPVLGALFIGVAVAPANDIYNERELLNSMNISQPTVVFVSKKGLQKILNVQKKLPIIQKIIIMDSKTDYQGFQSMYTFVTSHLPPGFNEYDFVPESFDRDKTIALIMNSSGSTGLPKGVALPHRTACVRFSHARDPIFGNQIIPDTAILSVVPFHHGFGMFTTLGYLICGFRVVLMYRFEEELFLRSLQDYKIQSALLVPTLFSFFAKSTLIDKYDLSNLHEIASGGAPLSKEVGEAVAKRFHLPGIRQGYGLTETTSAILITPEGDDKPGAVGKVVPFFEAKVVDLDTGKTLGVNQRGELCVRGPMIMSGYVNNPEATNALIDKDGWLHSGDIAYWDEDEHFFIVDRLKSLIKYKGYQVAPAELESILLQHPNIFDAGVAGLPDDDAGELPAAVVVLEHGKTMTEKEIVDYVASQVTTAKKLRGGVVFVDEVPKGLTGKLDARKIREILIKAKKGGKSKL
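Purified P. pyralis luciferase, 10 nM final, with Km-level 10 uM D-luciferin and 10 uM ATP in 50 mM Tris acetate pH 7.5, 10 mM Mg acetate, 0.01% Tween-20, 0.05% BSA; 6-point qHTS titration about 60 µM downward; luminescence read.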
ELG1 repair inh – blocks ELG1-dependent DNA repair in HEK293T cells. AID 504467. Potency, µM (highest dose often 46.1 µM), without a hit: at the highest dose activity change, negative = inhibition, most hits filed as inhibitors. HEK293T ELG1-luciferase reporter, luminescence, 16 h; DNA damage induced by 5-fluorouridine. 330,000 tested, 2.3% active; also: % is scaled to controls: 0 for no effect and ±100 for the full control effect; nearly all actives have a fitted effect of over 55% in size
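HEK293T cells expressing luciferase-tagged ELG1 (2,000/well) received 5-Fluorouridine plus compound or DMSO for 16 hr at 37 °C. Luciferase was read by ONE-Glo luminescence after 30 min at room temperature.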
ELG1 genotox – genotoxicity induction in ELG1-luciferase HEK293T cells; HEK293T ELG1-luciferase reporter, luminescence, 16 h; Potency, µM (titrated, usually from 46 µM), inactives show at the highest dose activity change, positive = activation, hits mostly activators; 330,000 tested, 1.3% active; AID 504466; also: % of control where 0% means no effect; nearly all actives have a fitted effect of over 60% in size
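HEK293T cells expressing luciferase-tagged ELG1 were exposed to compound or DMSO vehicle for 16 hr at 37 °C and 5% CO2. Luciferase activity was then measured with ONE-Glo after 30 min at room temperature.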
NPC1 promoter act – activators of NPC1 promoter. Huh7 NPC1 promoter luciferase reporter, 24 h. Potency, µM (doses to about 9.22 µM), for inactives: at the top dose activation, hits mostly activators. 320,000 tested, 2.4% active; also: % of control where 0% means no effect; nearly all actives have a fitted effect of over 60% in size
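Huh7 cells stably carrying NPC1 promoter–luciferase, plated in Opti-MEM with 10% FBS for 2 h, were exposed to compound in DMSO for 24 h at 37 °C; luciferase reagent was added for 10 min and luminescence read.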
Starred values were filed as active, the others as inactive; ? = inconclusive; . = no result shown. Calls follow the shape of the dose curve; as a rule, active = well fitted curve in the direction sought with a large enough effect; inconclusive = small, poorly fitted or top-dose-only effect, or another doubt; inactive = no such curve, though single readings can be large; an effect the other way counts as inactive or inconclusive. Potency is read from the fitted curve at half-maximal effect.

SMILES	SMN2 splice up	Rab9 prom act	FLuc modulator	ELG1 repair inh	ELG1 genotox	NPC1 promoter act
COC(=O)c1ccc(COc2cccnc2[N+](=O)[O-])cc1	.	-0.6%	-2.4%	27.9%	22.3%	-3.3%
CC1CCCc2sc3nc(SCC(=O)c4ccc(Br)cc4)nc(N)c3c21 (stereo not given)	-10.9%	.	-1.2%	.	.	.
Cn1c(=O)cc(OCC(=O)NC2CCCCC2)c2ccccc21	10.8%	-1.7%	3.1%	?	5.3%	-5.2%
COc1cccc(-c2nc(-c3ccc(NC(=O)c4cccnc4)cc3)no2)c1	-10.8%	29.6%	?	14.7%	12.6%	?
O=C1C=C(Nc2ccccc2)c2ccccc2C1=O	-103.0%	-37.2%	?	9.2µM*	-16.0%	-41.5%
CCc1ccc(C(=O)CC2(O)C(=O)N(Cc3ccc(C)cc3)c3ccccc32)cc1 (stereo not given)	-9.0%	.	7.57µM*	.	.	.
Cc1ccc(OCCn2c(=O)sc3ccccc32)cc1	12.6µM*	?	6.75µM*	?	?	3.55µM*
CCCC(=O)N1CCN(c2ccc(NC(=O)c3cc4ccccc4o3)cc2Cl)CC1	-77.5%	-26.5%	?	2.31µM*	-24.9%	-20.5%
CCC1CN(C(=O)Nc2ccc(C)cc2)c2cc(C)ccc2O1 (stereo not given)	-32.0%	0.0%	-0.7%	-7.8%	-0.1%	-1.0%
CC(=O)c1cccc(OCc2cc(C(=O)NCCC3=CCCCC3)no2)c1	.	?	9.53µM*	?	?	2.51µM*
CCOC(=O)N1CCN(C(=O)c2cn(CC(C)C)c(=O)c3c2c2ccccc2n3C)CC1	2.4%	-6.4%	-9.0%	18.4µM*	-9.1%	-1.1%
Cc1ccccc1Cn1ccn(-c2ccc(F)c(F)c2)c(=O)c1=O	.	.	-0.8%	.	.	.
CC(=O)Nc1ccc(N=Nc2ccccc2)cc1	10µM*	2.82µM*	6.01µM*	?	10.3µM*	2.82µM*
COc1ccc(C2=Nn3c(nnc3-c3cc(C)[nH]n3)SC2)cc1	.	-2.2%	-1.3%	?	20.6µM*	-8.4%
COc1ccc(CC(=O)Nc2cccc(/C(C)=N/NC(=O)C3(C)CC3(Br)Br)c2)cc1 (stereo not given)	.	3.0%	-1.4%	-25.8%	-17.0%	-0.7%
CC1CCc2c(sc(/N=C/N(C)C)c2C#N)C1 (stereo not given)	24.8%	4.47µM*	15.1µM*	?	?	24.2%
COc1ccc(Nc2nc(N3CCOCC3)nc(N3CCOCC3)n2)cc1Cl	.	0.2%	-1.2%	5.62µM*	-0.6%	-5.5%
Cc1ccc(NC(=O)[C@@H](c2ccccc2)N2Cc3ccccc3C2=O)cc1	11.8%	.	-17.2%	.	.	.
Nc1nnc(-c2ccc(F)cc2)s1	6.4%	4.9%	?	?	4.1%	-1.7%
COc1cccc(NC(=O)Nc2cc(-c3cn4cccnc4n3)ccc2OC)c1	8.91µM*	.	1.35µM*	.	.	.
O=C(NCc1ccco1)c1ccc(Cn2c(SCc3ccccc3)nc3cccnc32)cc1	.	.	6.75µM*	.	.	.
Cc1ccc(-c2c3c(=O)n(C)c(=O)n(C)c3c3n2-c2ccccc2NC3c2ccc(C)cc2O)cc1 (stereo not given)	.	.	-9.3%	.	.	.
CN(CC(=O)Nc1ccc(OC(F)(F)F)cc1)S(=O)(=O)c1ccc2c(c1)CCC(=O)N2	-84.6%	.	-2.6%	.	.	.
COc1ccc(C2NC(=O)NC(C)=C2C(=O)OCc2ccc3c(c2)OCO3)cc1OC (stereo not given)	-14.7%	-1.3%	-28.5%	10.3µM*	9.3%	-5.2%
COC(=O)c1ccccc1S(=O)(=O)Oc1ccc(-c2ccc(C(=O)O)cc2)cc1	.	5.7%	-13.8%	8.2%	2.9%	10.7%
SMILES	SMN2 splice up	Rab9 prom act	FLuc modulator	ELG1 repair inh	ELG1 genotox	NPC1 promoter act
C(=N\Nc1nncc2ccccc12)/c1ccccc1	.	1.41µM*	0.536µM*	?	?	1.12µM*
CSc1ccccc1Nc1ncnc(N)n1	.	-0.7%	7.2%	17.8%	1.7%	-0.7%
COc1ccc(OCc2nnc(SCC(=O)Nc3cccc(Cl)c3)o2)cc1	.	-0.2%	19µM*	-7.1%	-0.3%	-2.5%
COc1ccc(-c2cc(N3C(=O)Nc4ccccc4N3O)n[nH]2)c(OC)c1	-8.4%	-1.5%	15.1µM*	-19.9%	-10.5%	-1.9%
Nc1nc2c(s1)CCc1c-2cnn1-c1ccccc1	11.2µM*	?	6.75µM*	?	-11.2%	0.794µM*
c1ccc(Cn2ccc(-c3cnc(-c4ccccc4)s3)n2)cc1	.	1.12µM*	1.9µM*	?	?	1.41µM*
Cc1ccc(-c2cc(C(=O)N/N=C/c3ccoc3)c3ccccc3n2)cc1	.	-7.1%	4.78µM*	-9.5%	-3.2%	-8.4%
CC12CC(O)C3c4ccc(O)cc4CCC3C1CC/C2=N\O (stereo not given)	.	-2.6%	-2.6%	24.8%	-2.0%	-1.7%
Cc1ccc(CNC(=O)c2cccc(N3CCCS3(=O)=O)c2)cc1	.	.	3.6%	.	.	.
O=C(NC1=NCCS1)c1ccc(OCC2CCCO2)cc1 (stereo not given)	10µM*	0.355µM*	?	?	?	0.398µM*
CC(=O)Nc1ccc(NC(=O)c2nc(S(=O)(=O)Cc3cccc(C)c3)ncc2Cl)cc1	.	-41.3%	1.0%	?	2.9%	-46.5%
Cc1ccc(NC(=O)c2cccc(C(=O)OC(C)C)n2)c(Br)c1	13.4%	-2.5%	?	?	-1.2%	-3.1%
Cc1noc(C)c1NC(=O)N(C)C[C@H]1Oc2ccc(NC(=O)NC(C)C)cc2C(=O)N([C@H](C)CO)C[C@@H]1C	.	.	.	16.2%	0.6%	.
CC1(C)CC(=O)C(N=Nc2cccnc2)=C(O)C1	.	-1.8%	5.6%	12.1%	3.1%	0.4%
COc1ccccc1/C=C/C=N/n1c(-c2ccccc2)n[nH]c1=S	.	13.1%	15.1µM*	?	-4.9%	2.3%
COc1ccccc1Nc1nc(-c2ccc3c(c2)NC(=O)CO3)cs1	-95.5%	0.1%	?	?	-5.1%	-3.6%
CC(O)CNc1nc(Cl)c(C#N)s1 (stereo not given)	0.3%	-2.0%	-1.4%	-11.6%	0.6%	7.3%
Cc1ccc(C(=O)N/N=C\c2cccs2)cn1	2.6%	18.1%	23.9µM*	?	-4.3%	20.9%
Cc1cc(S(=O)(=O)NC(C)C)ccc1OCC(=O)NCc1ccccc1	.	-7.4%	-3.9%	-12.2%	-3.3%	-3.4%
COc1ccc(OC)c(CCNC(=O)c2sc3nc4n(c(=O)c3c2C)CCCC4)c1	.	.	0.3%	.	.	.
